Here are results for 13 compounds from PubChem BioAssay (EPA / NIEHS).

SMILES strings stand for the structures. Where “and” joins values, the source holds several entries; their conditions need not be identical. Identical values can stand only once. Inconclusive results are not listed. Calls of active or inactive are those of the source. How the source made its calls, unless noted: active means hit-call score of the fitted dose curve at least 0.9, where 1 is the maximum; inconclusive means response in the unintended direction; inactive means score below 0.9.

Experiment [1] is described as follows: CCTE_Harrill_HTTr_Viability_MCF7: CCTE's 6-hour Cell Viability Assessment for the High-Throughput Transcriptomics (HTTr) Platform, in MCF-7 cells cultured in DMEM + 10% fetal bovine serum, Harrill Lab (AID 2284010; active means hit-call score of the fitted dose curve at least 0.9, where 1 is the maximum; inactive means score below 0.9). The essentials: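 Propidium iodide exclusion, imaged by high-content analysis, gauged viability after a six-hour exposure across eight concentrations. Cells were MCF-7 grown in DMEM with 10% fetal bovine serum; fits run in both directions against DMSO.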

The target of experiment [2] is Nucleoli Translocation, AR (gene 367) (UniProt P10275). Put plainly: UPITT_HCI_U2OS_AR_TIF2_Nucleoli_Antagonist: University of Pittsburgh U2OS Androgen Receptor-Transcriptional Intermediary Factor 2 (AR-TIF2) Antagonism High Content Imaging Assay for Nucleoli Translocation (AID 2283997). The essentials: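 Antagonism is read as loss of nucleolar AR-RFP signal relative to DHT, imaged in U2OS cells also carrying GFP-TIF2. Compounds screened at 20 uM final, 0.2% DMSO; primary actives retested in triplicate.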
Chain of Nucleoli Translocation, AR (gene 367) (P10275 whole entry, looked up): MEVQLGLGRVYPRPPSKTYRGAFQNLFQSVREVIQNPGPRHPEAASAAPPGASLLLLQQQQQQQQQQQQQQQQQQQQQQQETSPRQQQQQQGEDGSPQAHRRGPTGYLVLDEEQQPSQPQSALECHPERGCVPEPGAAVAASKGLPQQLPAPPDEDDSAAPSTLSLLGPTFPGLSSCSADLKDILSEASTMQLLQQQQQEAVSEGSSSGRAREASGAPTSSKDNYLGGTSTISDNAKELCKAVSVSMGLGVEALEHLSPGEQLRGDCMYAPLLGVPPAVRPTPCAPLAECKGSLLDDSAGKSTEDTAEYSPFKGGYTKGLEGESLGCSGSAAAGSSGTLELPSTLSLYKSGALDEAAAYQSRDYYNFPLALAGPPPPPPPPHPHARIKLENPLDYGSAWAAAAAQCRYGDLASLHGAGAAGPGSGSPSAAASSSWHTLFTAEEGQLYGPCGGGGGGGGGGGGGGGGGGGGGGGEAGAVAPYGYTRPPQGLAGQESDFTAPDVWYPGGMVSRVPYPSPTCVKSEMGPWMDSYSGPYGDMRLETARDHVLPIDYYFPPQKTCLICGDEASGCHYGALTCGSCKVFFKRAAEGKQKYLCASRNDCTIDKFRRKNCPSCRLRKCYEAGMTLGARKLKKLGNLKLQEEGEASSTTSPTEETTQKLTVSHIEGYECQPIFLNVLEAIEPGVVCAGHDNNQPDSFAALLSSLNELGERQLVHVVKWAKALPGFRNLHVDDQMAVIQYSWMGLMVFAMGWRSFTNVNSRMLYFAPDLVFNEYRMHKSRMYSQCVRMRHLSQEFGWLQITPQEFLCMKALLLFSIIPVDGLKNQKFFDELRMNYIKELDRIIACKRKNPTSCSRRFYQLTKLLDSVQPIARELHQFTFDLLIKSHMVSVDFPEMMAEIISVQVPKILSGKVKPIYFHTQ

Experiment [3] has the same target. The experiment can be described thus: UPITT_HCI_U2OS_AR_TIF2_Nucleoli_Agonist: University of Pittsburgh U2OS Androgen Receptor-Transcriptional Intermediary Factor 2 (AR-TIF2) Agonism High Content Imaging Assay for Nucleoli Translocation (AID 2283998). The essentials: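 Readout is red (AR-RFP) fluorescence localized to nucleoli, measured by high-content imaging and analysed for increase relative to DMSO. Compound series spanned 0.195 to 50 uM final in 0.5% DMSO.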

For experiment [4], the target named is Ratio of Nucleoli Translocation and Cytoplasm, AR (gene 367) (UniProt P10275). The experiment can be described thus: UPITT_HCI_U2OS_AR_TIF2_Nucleoli_Cytoplasm_Ratio_Agonist: University of Pittsburgh U2OS Androgen Receptor-Transcriptional Intermediary Factor 2 (AR-TIF2) Agonism High Content Imaging Assay for Ratio of Nucleoli Translocation and Cytoplasm (AID 2284000).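 Further: hits raise the red nucleolar to cytoplasm ratio above vehicle.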 The method in brief: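 Compounds tested at 20 uM final in primary screen (0.2% DMSO) and 0.195-50 uM final in dose-response (0.5% DMSO). Imaging of human U2OS cells bearing RFP-AR and GFP-TIF2; endpoint is nucleoli/cytoplasm red signal ratio, positive direction relative to DMSO.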
Chain of Ratio of Nucleoli Translocation and Cytoplasm, AR (gene 367) (P10275 whole entry, looked up): as above

For a further experiment, the system named is DIO1 (gene 1733). The experiment can be described thus: CCTE_GLTED_hDIO1: CCTE's human Deiodinase 1 (DIO1) Inhibition Assay, Great Lakes Toxicology and Ecology Division (GLTED) Lab (AID 2283987).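 Further: isolated human DIO1 enzyme in a cell-free setup rather than cells; enzyme activity read as free iodide liberated from substrate via Sandell-Kolthoff colorimetry.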 The method in brief:
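Inhibition of human deiodinase 1 is scored as reduced iodide liberation after a 3 h enzyme–chemical incubation, detected colorimetrically by the Sandell-Kolthoff reaction against DMSO controls.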

The target in experiment [5] is Retinoic acid receptor RXR-alpha (Homo sapiens) (UniProt P19793). The experiment can be described thus: TOX21_TR_RXR_BLA_Agonist_Followup_ratio: Tox21 Thyroid Hormone Receptor beta Retinoid X Receptor alpha (RXRa) Agonism Beta-lactamase (BLA) Follow-Up Assay, Ratio (AID 2283968). The essentials:
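Agonist mode: compounds given to RXRa-bla HEK293T cells at 11 concentrations, triplicate, 16 h at 37C/5% CO2. Readout is the 460:530 nm blue/green ratio after 2 h substrate loading at room temperature; DMSO baseline, 9-cis retinoic acid control.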

A short description of experiment [6]: TOX21_TR_RXR_BLA_Agonist_Followup_viability: Viability Assessment in the Tox21 Thyroid Hormone Receptor beta Retinoid X Receptor alpha (RXRa) Agonism Beta-lactamase (BLA) Follow-Up Assay (AID 2283970). The method in brief:
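CellTiter-Glo ATP luciferase read-out of cell viability, multiplexed with the beta-lactamase reporter run. RXRa-bla HEK293T cells in charcoal-stripped serum medium were exposed 16 h at 37C; data fitted both directions relative to DMSO.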

In experiment [7] the target is Ratio of Nucleoli Translocation and Cytoplasm, AR (gene 367) (UniProt P10275). Put plainly: UPITT_HCI_U2OS_AR_TIF2_Nucleoli_Cytoplasm_Ratio_Antagonist: University of Pittsburgh U2OS Androgen Receptor-Transcriptional Intermediary Factor 2 (AR-TIF2) Antagonism High Content Imaging Assay for Ratio of Nucleoli Translocation and Cytoplasm (AID 2283999).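 Further: antagonists lower the DHT-driven ratio of nucleolar to cytoplasmic red signal.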 The essentials: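 High-content imaging of red fluorescence ratio, nucleoli versus cytoplasm, in U2OS expressing AR-RFP and TIF2-GFP, fitted relative to DHT. Compounds tested once at 20 uM final, then 0.195 to 50 uM final in serial dilution.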

Chain of Retinoic acid receptor RXR-alpha (Homo sapiens) (P19793 whole entry, looked up): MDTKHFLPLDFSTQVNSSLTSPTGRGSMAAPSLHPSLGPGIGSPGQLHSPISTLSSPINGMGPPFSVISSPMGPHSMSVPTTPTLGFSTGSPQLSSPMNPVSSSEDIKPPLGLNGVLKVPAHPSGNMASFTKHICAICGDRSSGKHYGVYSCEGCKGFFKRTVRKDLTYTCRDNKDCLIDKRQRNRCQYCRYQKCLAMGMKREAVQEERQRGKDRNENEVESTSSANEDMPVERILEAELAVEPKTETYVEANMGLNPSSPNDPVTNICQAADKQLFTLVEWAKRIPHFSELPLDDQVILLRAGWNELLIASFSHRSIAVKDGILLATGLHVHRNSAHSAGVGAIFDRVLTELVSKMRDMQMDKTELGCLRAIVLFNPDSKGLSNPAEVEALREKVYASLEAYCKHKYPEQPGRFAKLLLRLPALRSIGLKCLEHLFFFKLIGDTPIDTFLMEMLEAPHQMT

Turning to `CCCCC(CC)COC(=O)c1ccc(N(C)C)cc1` (stereo unspecified), the outcome in experiment [1] was inactive.
Still for that read-out and setting: to `CC(C)(C)c1cc(CCC(=O)OCC(COC(=O)CCc2cc(C(C)(C)C)c(O)c(C(C)(C)C)c2)(COC(=O)CCc2cc(C(C)(C)C)c(O)c(C(C)(C)C)c2)COC(=O)CCc2cc(C(C)(C)C)c(O)c(C(C)(C)C)c2)cc(C(C)(C)C)c1O` belongs “inactive”.
`F[Si-2](F)(F)(F)(F)F`: the call in experiment [2], in experiment [3] and in experiment [4] was inactive.
On to `CCCCCCCCn1sc(Cl)c(Cl)c1=O`, for which, in the experiment on DIO1 (gene 1733), the concentration at half-maximal activity (AC50) was 0.411 µM (active). The result in experiment [1] was inactive.
`O=C(c1ccccc1)c1ccc(O)cc1O`: the outcome in experiment [5], in experiment [6] and in experiment [1] was inactive.
Regarding `CCCCCCCCCc1ccc(OCCO)cc1`, the compound was classed as inactive in experiment [2], in experiment [3], in experiment [7] and in experiment [1]. Further, the AC50 in experiment [4] was 75.5 µM (active).
For the compound `CC1CCCCC1`, the result in experiment [2], in experiment [3], in experiment [4] and in experiment [1] was inactive.
Consider `CCCCCCCCCCCCCC[P+](CCCC)(CCCC)CCCC`, for which the concentration at half-maximal activity (AC50) is 11.5 µM (active) in the experiment on DIO1 (gene 1733), 5.62 µM (active) in experiment [2] and 9.75 µM (active) in experiment [7]. Besides, the compound was classed as inactive in experiment [3] and in experiment [4].
In the case of `NS(=O)(=O)C(F)(F)C(F)(F)C(F)(F)C(F)(F)C(F)(F)C(F)(F)F`, the half-maximal activity concentration (AC50) in the experiment with DIO1 (gene 1733) was 44.3 µM (active).
For the compound `Cc1ccc(O)c(-n2nc3ccccc3n2)c1`, the outcome in experiment [1] was inactive.
On to `CCc1ccc(C)nc1`, for which the outcome in experiment [2], in experiment [3], in experiment [7], in experiment [4] and in experiment [1] was inactive.
`C=CC(=O)OCC(F)(F)C(F)(F)C(F)(F)COC(=O)C=C`: in the experiment on DIO1 (gene 1733), the AC50 was 19.6 µM (active).
As to `CCN=c1cc2oc3cc(NCC)c(C)cc3c(-c3ccccc3C(=O)OCC)c-2cc1C`, the AC50 in experiment [3] is 12.9 µM (active); in experiment [7], 0.753 µM (active); in experiment [4], 13.6 µM (active); in experiment [1], 214 nM (active) and 159 nM (active).
